Test results taken from PubChem BioAssay AID588856 (National Center for Advancing Translational Sciences (NCATS), 2011).
Screen size: about 410,000 compounds; about 3,100 (0.76%) were called active. For the sample, actives were picked, then their nearest neighbours and some compounds at random. Unmarked numbers belong to inactive results. Calls follow the shape of the dose curve; as a rule, active = well fitted cell-killing curve with a large enough effect; inactive = no such curve, though single readings can be large or run the other way.

Assay: qHTS for Inhibitors of TGF-b: Cytotox Counterscreen
Conditions: HepG2 CAGA-GFP viability, ATP luminescence, 18 h; series mostly up to 46.1 µM; activity change, negative = cytotoxicity: at the top concentration
Procedure, shortened: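 CellTiter-Glo luminescence gave cytotoxicity after 18 hours at 37 degrees C. The cells were HepG2 CAGA-GFP in 1% FBS DMEM, stimulated with 500 pg/mL TGF-beta after compound addition. %Activity was normalised to no-cell wells (complete cell-killing) and DMSO (no toxicity), and curves were fitted and classified.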
Potency is read from the fitted curve at half-maximal effect.

| SMILES | activity change, negative = cytotoxicity | Potency |
| --- | --- | --- |
| COc1cc(NC(=O)c2cc3ccc4cccnc4c3[nH]2)cc(OC)c1OC | -13.7% | – |
| COc1cccc(CNCCc2c[nH]c3ccccc23)c1OCc1ccccc1F | – | 17.8 µM (active) |
| CCOc1cccc2cc(-c3cn4c(n3)sc3cc(C)ccc34)c(=O)oc12 | -0.0206% | – |
| Cc1[nH]n(-c2ccccc2)c(=O)c1CCOC(=O)c1ccc(C(F)(F)F)cc1 | -28.2% | – |
| CCCOc1ccc(N2CC(C(=O)Nc3ccccn3)CC2=O)cc1 (stereo unspecified) | -3.04% | – |
| CCN(CC)/[N+]([O-])=N/OCOC(=O)Cc1c(C)n(C(=O)c2ccc(Cl)cc2)c2ccc(OC)cc12 | -23.8% | – |
| Nc1c(C(=O)O)cnn1-c1ccccc1 | – | 11.2 µM (active) |
| CCOc1ccc(C(=O)/C=C/c2cn(CC(O)CN3CCCCCC3)c3ccccc23)cc1 (stereo unspecified) | – | 11.2 µM (active) |
| Cc1ccc(C=O)cc1Cl | 3.42% | – |
| CCC(=O)N1CCc2cc(CNC(=O)Nc3ccccc3Cl)ccc21 | – | inactive |
| CN1C(=O)c2[nH]nc(-c3ccc(F)cc3)c2C1c1ccccn1 (stereo unspecified) | -6.9% | – |
| COc1ccc(-c2cc(C(=O)NCc3cc(OC)c(OC)c(OC)c3)[nH]n2)cc1 | -6% | – |
| O=c1n(Cc2cccc(C(F)(F)F)c2)c2ccccc2c2nc(-c3ccccc3)nn12 | -19.5% | – |
| NC(c1csc(NC(=O)Nc2cccc(C(F)(F)F)c2)n1)C1CCCCC1 (stereo unspecified) | – | 8.91 µM (active) |
| CN(C)c1ccc(/C=C/c2sc3ccccc3[n+]2CCCCBr)cc1 | -31.8% | – |
| COc1ccc(N2CCN(CCNC(=O)c3nnc(Cc4c(F)cccc4Cl)o3)CC2)cc1 | -11.4% | – |
| COc1cccc(CNc2nccn(-c3ccc(OC)c(OC)c3)c2=O)c1 | 4.25% | – |
| C=C1CCN(C(CC(C)C)C(=O)N2CCOCC2)S(=O)(=O)c2ccccc21 (stereo unspecified) | -22.3% | – |
| CCN1CCN(c2ccc(/C=C/c3ccnc4ccccc34)cc2)CC1 | -46.6% | – |
| COc1ccccc1-c1ccnc2[nH]n(-c3ccccc3)c(=O)c12 | -6.7% | – |
| COC(=O)c1ccc(-c2nc3cc(NC(C)=O)ccc3o2)cc1 | -1.18% | – |
| Cc1ccc(S(=O)(=O)CCC(=O)OCc2ccccc2)cc1 | 15.6% | – |
| CCOc1ccc(N(Cc2ccccc2)C(=O)c2nc(S(C)(=O)=O)ncc2Cl)cc1 | – | 3.55 µM (active) |
| COc1ccccc1N1CCN(c2ccc(=O)n(CC(=O)NCc3ccc(OC(C)C)cc3)n2)CC1 | -22.2% | – |

| SMILES | activity change, negative = cytotoxicity | Potency |
| --- | --- | --- |
| CCCOc1cccc(C(=O)Nc2cccc(NC(=O)c3ccc(C(C)(C)C)cc3)c2)c1 | 3.52% | – |
| Cc1[nH]n(-c2ccc([N+](=O)[O-])cc2)c(=O)c1C=NCCN1CCN(C(=O)c2ccccc2F)CC1 | – | 2 µM (active) |
| COc1ccc(-n2nnc(-c3nsc(NC(=O)c4ccc(C)c(C)c4)n3)c2C)cc1Cl | -3.8% | – |
| CC(=O)c1ccc(NC(=O)COc2ccccc2-c2nc(-c3ccccc3)no2)cc1 | -1.05% | – |
| COc1ccc(OC)c(CNC(=O)c2c3c(nc4ccccc24)C(=O)N(C2CCCCC2)C3)c1 | 1.46% | – |
| CC1=C(C(=O)Nc2ccccc2)C(c2ccc(C)cc2)n2nc(SCc3ccccc3C)nc2N1 (stereo unspecified) | 9.49% | – |
| CCOCCCNC(=S)Nc1ccc2nc(N3CCN(CC)CC3)cc(C)c2c1 | -13.3% | – |
| COC(=O)Nc1ncc(CN2C(=O)c3ccccc3C2=O)s1 | 11% | – |
| COc1cc(NC(=O)CCn2nc(C)cc2C)cc(OC)c1OC | -1.73% | – |
| CC(C)CC[n+]1ccn(C2=C([O-])c3ccccc3C(=O)/C2=N\S(=O)(=O)c2ccccc2)c1 | – | 5.62 µM (active) |
| COc1ccc(C)cc1NC(=O)CCS(=O)(=O)c1cccc2nonc12 | -9.1% | – |
| Cc1ccc(C)c(S(=O)(=O)n2nc(C)c(S(=O)(=O)N3CCC(C)CC3)c2C)c1 | -2.91% | – |
| CCOc1ccccc1CNC(=O)c1ccc2c(c1)nc1n2CCC(C)C1 (stereo unspecified) | 0.917% | – |
| Cc1ccc(C)c(N2CCN(c3ccc4cc(S(=O)(=O)N5CCC(C)CC5)ccc4n3)CC2)c1 | -1.77% | – |
| CC1CCCCN1S(=O)(=O)c1ccc(F)c(C(=O)Nc2ccccc2C(F)(F)F)c1 (stereo unspecified) | -15% | – |
| Cc1ccc(C(=O)CC2(O)C(=O)N(CCc3ccccc3)c3ccc(Br)cc32)cc1 (stereo unspecified) | -109% | – |
| COc1ccccc1CNC(=O)CCn1c(=O)c2ccccc2n(CC(=O)Nc2cccc(Cl)c2)c1=O | -16.8% | – |
| CCOc1ccccc1N(CC)C(=O)Nc1cn(C)c(=O)c2ccccc12 | -16.5% | – |
| O=C1CN(Cc2ccccc2)S(=O)(=O)c2ccccc21 | -3% | – |
| NC(Cc1ccc(F)cc1)c1csc(Nc2nncc3ccccc23)n1 (stereo unspecified) | – | 15.8 µM (active) |
| O=C(CC1Nc2ccccc2NC1=O)Nc1ccccc1 (stereo unspecified) | – | 12.6 µM (active) |
| CNC[C@H](CC1CCCCC1)NC[C@H](NCCC1CCCC1)[C@H](C)O | – | 15.8 µM (active) |
| CCOc1ccc(Nc2c(S(=O)(=O)c3ccccc3)cnc3ccccc23)cc1 | -11.6% | – |
| CCCCC(=O)OC1=CN(Cc2ccccc2)S(=O)(=O)c2ccccc21 | -4.26% | – |

| SMILES | activity change, negative = cytotoxicity | Potency |
| --- | --- | --- |
| COc1ccccc1CNC(=O)CS(=O)(=O)c1cccc2nsnc12 | -0.638% | – |
| CC(C)=CCCC1(C)C=Cc2c(ccc3c2[nH]c2cc(O)c(C)cc23)O1 (stereo unspecified) | – | 15.8 µM (active) |
| Cc1ccc(OCC(=O)OCc2cc(=O)n3nc(C4CC4)sc3n2)cc1 | -0.276% | – |
| COc1ccc(CC(=O)NCc2nnc(SCC(=O)Nc3ncc(C)s3)n2C)cc1 | 2.57% | – |
| COC(=O)c1ccc(NC(=O)CN(c2ccc(C)cc2)S(=O)(=O)c2c(C)n[nH]c2C)cc1 | -4.61% | – |
| Cc1cc(N2CCN(c3cccc(C(F)(F)F)c3)CC2)n2nc(-c3ccccc3)nc2n1 | 1.82% | – |
| CC(C)(C)C1CCC(NC(=O)c2cnn3c2NC(=C2CC2)C=C3C(F)F)CC1 (stereo unspecified) | -16.9% | – |
| COc1ccc(CCC(=O)NCCc2csc(-c3ccc(Cl)cc3)n2)cc1 | -32.7% | – |
| O=C(NCc1nnnn1-c1ccc(Cl)cc1)c1ccc([N+](=O)[O-])o1 | -116% | – |
| CCCn1nc(C(=O)NNC(=O)CSCC(=O)Nc2cc(C)on2)c2ccccc2c1=O | – | 11.2 µM (active) |
| CCc1ccc2oc(-c3ccc(NC(=O)c4cc5ccccc5o4)cc3)nc2c1 | -9.98% | – |
| N=c1n(CCc2ccccc2)c2ccccc2n1Cc1ccccc1F | 3.66% | – |
| O=C(O)c1ccc(Cn2c(SCc3ccc(F)cc3)nc3ccncc32)cc1 | -0.167% | – |
| Cc1cccc(-n2ncc(Cl)c(Cl)c2=O)c1 | – | 11.2 µM (active) |
| Cc1oc2ccc(O)c(CN3CCCCC3)c2c1C(=O)Nc1cccc(C(F)(F)F)c1 | -71.8% | – |
| CCCN1C(=O)C(O)(CC(=O)c2ccc(CC)cc2)c2cc(Br)ccc21 (stereo unspecified) | -103% | – |
| COc1ccc(-c2nc3cnccn3c2NC2CCCCC2)cc1-c1cccc(Cl)c1 | – | 12.6 µM (active) |
| O=C(Nc1ccccc1C(F)(F)F)c1nc(S(=O)(=O)Cc2ccccc2F)ncc1Cl | -106% | – |
| O=C1c2ccccc2C(=O)N1c1ccc(S(=O)(=O)N2CCOCC2)c2ccccc12 | -1.94% | – |
| CC(C)Nc1nc(NCCOc2ccccc2Cl)c2sccc2n1 | -68.9% | – |
| CC(C)(C)c1cc(C(=O)NN)n(Cc2ccc(Cl)cc2Cl)n1 | – | 12.6 µM (active) |
| ClC/C=C/C[n+]1ccccc1Cl | -6.94% | – |
| CCCSc1ncc(Cl)c(C(=O)Nc2c(C(=O)Nc3ccccc3)oc3ccccc23)n1 | 0.304% | – |
| CCc1nc2ccc(C(=O)Nc3ccc(OC)c(OC)c3)cn2c1N(C)C(=O)c1cccc(OC)c1 | -0.381% | – |

| SMILES | activity change, negative = cytotoxicity | Potency |
| --- | --- | --- |
| CCS(=O)(=O)c1ncc(N(Cc2ccc(F)cc2)Cc2ccco2)c(C(=O)Nc2cc(C)ccc2C)n1 | -1.85% | – |
| Brc1cccc[n+]1Cc1cccc(C[n+]2ccccc2Br)c1 | -2.89% | – |
| O=C(/C=C/c1ccccc1)Nc1cc(-c2nc3cc(Cl)ccc3o2)ccc1Cl | -69.3% | – |
| O=C(O)CCS(=O)(=O)c1ccc(-c2ccccc2)cc1 | -29.8% | – |
| Cc1ccccc1NCC(=O)N/N=C\c1ccc([N+](=O)[O-])s1 | – | 11.2 µM (active) |
| CSc1nc(-c2ccccc2)nc(C(Cl)Cl)n1 | – | 5.01 µM (active) |
| O=C(CSc1nccn1Cc1ccc(F)cc1)NCc1ccccc1 | 2.14% | – |
| Oc1c(Cl)cc(Cl)c(Cl)c1Cc1c(O)c(Cl)cc(Cl)c1Cl | – | 10 µM (active) |
| Cc1ccc(C)c(Cn2c(CCCNC(=O)C3CCCCC3)nc3ccccc32)c1 | -9.35% | – |
| Cc1cccc(NC(=O)CCn2c(=O)oc3ccccc32)c1 | -6.99% | – |
| COc1ccc(N(CC(=O)Nc2cc(OC)cc(OC)c2)S(=O)(=O)c2c(C)n[nH]c2C)cc1 | -6.14% | – |
| C=C1CCN(Cc2ccc(OC)cc2)S(=O)(=O)c2ccccc21 | 9.57% | – |
| O=C1NC(Nc2nc3ccccc3s2)(C(F)(F)F)C(=O)N1C1CCCCC1 (stereo unspecified) | – | 11.2 µM (active) |
| COc1ccccc1NC(=O)C1=C(C)Nc2ncnn2C1c1sccc1C (stereo unspecified) | -2.86% | – |
| O=C(Cn1c(=O)nc(-c2ccccc2)c2cc(Cl)ccc21)NCc1ccc(Cl)cc1 | -12.1% | – |
| COc1cccc2sc(N(CCCN(C)C)C(=O)CCS(=O)(=O)c3ccccc3)nc12 | – | 3.55 µM (active) |
| Cc1ccc(C(=O)Nc2ccc(C(=O)O)cc2)cc1S(=O)(=O)Nc1ccccc1 | 3.73% | – |
| O=C(COc1ccc(-c2ccccc2)cc1)NN=C1CCCC1 | -16.8% | – |
| CCN(CC)/[N+]([O-])=N/Oc1cc(O/[N+]([O-])=N/N2CCCC2CO)c([N+](=O)[O-])cc1[N+](=O)[O-] (stereo unspecified) | -4.3% | – |
| CC(=O)Nc1c(C)nn(-c2ccccc2)c1N1CCC(C(=O)Nc2cc(Cl)ccc2C)CC1 | -7.86% | – |
| COc1cc(OC)c(C2C=C(C(=O)O)Nc3ncnn32)cc1OC (stereo unspecified) | -5.04% | – |
| COc1ccc(C(=O)Nc2ccccc2C(=O)N/N=C/c2ccc(O)c(OC)c2)cc1 | – | 3.55 µM (active) |
| CC(C)c1ccc(Cn2c(COc3ccccc3)nc3ccccc32)cc1 | -27.8% | – |
| COc1ccccc1CNC(=O)c1cc(-c2cc(Cl)ccc2C)n[nH]1 | -28.1% | – |
